Laboratory results taken from PubChem BioAssay (EPA / NIEHS).
Activity calls are given as the source filed them. The calls were made as follows: active = hit-call score of the fitted dose curve at least 0.9, where 1 is the maximum; inactive = score below 0.9.

Legend:
[1] = ATG_GLI_CIS: Attagene CIS-FACTORIAL HepG2 Assay for human Zinc Finger Protein GLI1 (AID 2282945); settings: HepG2, Attagene cis-factorial reporter mRNA, GLI element; actives raise or lower the signal
Method in brief: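 Bidirectional curve fits relative to DMSO, using reporter mRNA levels from RT-PCR plus capillary electrophoresis. Cells were HepG2 transiently carrying cis-regulated reporter constructs, harvested 24 h after dosing.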

[2] = molecular target: Bile acid receptor (Homo sapiens) (UniProt Q96RI1); assay: ATG_IR1_CIS: Attagene CIS-FACTORIAL HepG2 Assay for human Nuclear Receptor Subfamily 1 Group H Member 4 (NR1H4), IR1 submotif (AID 2282946); settings: IR1 reporter transcription, actives raise or lower the signal
Chain of Bile acid receptor (Homo sapiens) (Q96RI1 whole entry, looked up): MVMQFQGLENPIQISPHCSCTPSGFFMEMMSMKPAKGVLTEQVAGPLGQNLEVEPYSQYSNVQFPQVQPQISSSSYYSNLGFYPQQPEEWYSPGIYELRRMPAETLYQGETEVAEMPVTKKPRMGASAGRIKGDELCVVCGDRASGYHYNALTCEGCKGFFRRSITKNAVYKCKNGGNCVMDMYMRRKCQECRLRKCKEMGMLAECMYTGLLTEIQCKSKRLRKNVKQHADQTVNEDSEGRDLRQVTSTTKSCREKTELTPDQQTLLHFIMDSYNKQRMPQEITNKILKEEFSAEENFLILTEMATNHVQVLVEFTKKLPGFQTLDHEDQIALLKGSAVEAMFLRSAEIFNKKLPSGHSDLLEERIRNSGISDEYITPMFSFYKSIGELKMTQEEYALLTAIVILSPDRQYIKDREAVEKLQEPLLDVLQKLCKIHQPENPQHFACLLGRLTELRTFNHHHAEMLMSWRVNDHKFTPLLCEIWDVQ
Method in brief: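 HepG2 cells transiently transfected with multiplexed cis-element reporter units read endogenous transcription factor activity. After 24 h compound exposure, reporter mRNA was quantified by RT-PCR, fluorescent labelling, HpaI digestion and capillary electrophoresis; bidirectional fitting versus DMSO baseline.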

[3] = ATG_ISRE_CIS: Attagene CIS-FACTORIAL HepG2 Assay for human Interferon Regulatory Factor 1 (IRF1) binding to an Interferon-Stimulated Response Element (ISRE) (AID 2282948); settings: HepG2 ISRE cis-reporter (Attagene), mRNA transcription readout; actives raise or lower the signal
Method in brief: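 Uses HepG2 liver cells transfected with cis-regulated reporters and measures mRNA 24 h post-dosing through RT-PCR, primer-extension labelling and capillary electrophoresis, with DMSO as negative control.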

[4] = ATG_M_32_CIS: Attagene CIS-FACTORIAL HepG2 Assay for M32 Transcription Factor (Internal Marker) (AID 2282949); settings: HepG2 Attagene cis-factorial M32 reporter, mRNA; actives raise or lower the signal;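 also: background control marker of the multiplexed CIS panel rather than a real target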
Method in brief: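 Transient MRTU transfection of HepG2; 24 h compound treatment; TriZol RNA, oligo(dT) RT, reporter PCR, 6-FAM primer extension, HpaI cut, CE. Gain/loss of signal vs DMSO.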

[5] = molecular target: Hypoxia-inducible factor 1-alpha (Homo sapiens) (UniProt Q16665); assay: ATG_HIF1a_CIS: Attagene CIS-FACTORIAL HepG2 Assay for human Hypoxia Inducible Factor 1 (HIF1A) (AID 2282951); settings: HepG2 Attagene cis-factorial HIF1a reporter transcription; actives raise or lower the signal
Chain of Hypoxia-inducible factor 1-alpha (Homo sapiens) (Q16665 whole entry, looked up, the tested form may be a part): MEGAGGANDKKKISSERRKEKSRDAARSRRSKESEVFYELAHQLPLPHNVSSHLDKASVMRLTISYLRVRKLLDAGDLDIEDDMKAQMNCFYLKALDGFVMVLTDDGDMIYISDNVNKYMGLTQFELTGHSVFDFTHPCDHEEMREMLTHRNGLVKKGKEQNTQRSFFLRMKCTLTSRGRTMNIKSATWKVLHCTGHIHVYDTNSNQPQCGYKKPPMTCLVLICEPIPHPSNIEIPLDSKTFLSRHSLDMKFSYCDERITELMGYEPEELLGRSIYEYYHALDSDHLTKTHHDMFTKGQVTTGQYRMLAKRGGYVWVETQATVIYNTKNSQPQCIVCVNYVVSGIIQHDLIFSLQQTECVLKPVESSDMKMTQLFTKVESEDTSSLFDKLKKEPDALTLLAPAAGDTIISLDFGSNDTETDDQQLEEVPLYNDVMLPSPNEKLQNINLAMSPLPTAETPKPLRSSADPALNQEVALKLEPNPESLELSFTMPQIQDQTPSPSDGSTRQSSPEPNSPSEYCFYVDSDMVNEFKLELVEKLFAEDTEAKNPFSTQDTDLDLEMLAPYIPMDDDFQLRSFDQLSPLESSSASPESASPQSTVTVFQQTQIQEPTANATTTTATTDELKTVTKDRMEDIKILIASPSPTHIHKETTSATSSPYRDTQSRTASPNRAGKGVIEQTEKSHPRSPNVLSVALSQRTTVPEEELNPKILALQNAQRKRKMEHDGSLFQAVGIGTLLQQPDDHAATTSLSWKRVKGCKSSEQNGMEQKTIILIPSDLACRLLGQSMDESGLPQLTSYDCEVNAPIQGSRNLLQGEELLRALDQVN
Method in brief: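 Transient MRTU transfection of human HepG2 liver cells, 24 h compound treatment, then total RNA isolation, oligo(dT) reverse transcription, PCR amplification, fluorescent labelling and capillary electrophoresis of reporter fragments. Gain or loss relative to DMSO.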

[6] = molecular target: Hepatocyte nuclear factor 6 (Homo sapiens) (UniProt Q9UBC0); assay: ATG_HNF6_CIS: Attagene CIS-FACTORIAL HepG2 Assay for human Hepatocyte Nuclear Factor 6 (HNF6) (AID 2282952); settings: HepG2 Attagene cis-factorial HNF6 reporter transcription; actives raise or lower the signal
Chain of Hepatocyte nuclear factor 6 (Homo sapiens) (Q9UBC0 whole entry, looked up): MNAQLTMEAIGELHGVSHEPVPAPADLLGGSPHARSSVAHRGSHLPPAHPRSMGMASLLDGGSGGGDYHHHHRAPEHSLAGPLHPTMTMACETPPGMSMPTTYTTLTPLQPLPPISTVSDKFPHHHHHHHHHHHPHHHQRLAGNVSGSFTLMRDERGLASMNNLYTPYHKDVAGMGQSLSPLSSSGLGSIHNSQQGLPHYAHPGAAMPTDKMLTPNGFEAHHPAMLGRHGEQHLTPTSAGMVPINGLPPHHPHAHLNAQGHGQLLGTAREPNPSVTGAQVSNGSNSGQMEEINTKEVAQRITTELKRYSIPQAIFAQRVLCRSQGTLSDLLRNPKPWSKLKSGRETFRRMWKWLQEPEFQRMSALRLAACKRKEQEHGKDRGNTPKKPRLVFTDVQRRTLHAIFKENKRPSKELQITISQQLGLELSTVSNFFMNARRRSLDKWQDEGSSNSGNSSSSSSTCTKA
Method in brief: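 Endogenous factor activity read in transiently transfected HepG2 via promoter-regulated reporter transcripts. RNA harvested 24 h post-dosing, reverse-transcribed, PCR-amplified, FAM-labelled, HpaI-digested and resolved by capillary electrophoresis; fitted in both directions against DMSO.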

[7] = molecular target: Heat shock factor protein 1 (Homo sapiens) (UniProt Q00613); assay: ATG_HSE_CIS: Attagene CIS-FACTORIAL HepG2 Assay for human Heat Shock Transcription Factor 1 (HSE) (AID 2282953); settings: HepG2 HSE cis-reporter, Attagene RNA transcription; actives raise or lower the signal
Chain of Heat shock factor protein 1 (Homo sapiens) (Q00613 whole entry, looked up): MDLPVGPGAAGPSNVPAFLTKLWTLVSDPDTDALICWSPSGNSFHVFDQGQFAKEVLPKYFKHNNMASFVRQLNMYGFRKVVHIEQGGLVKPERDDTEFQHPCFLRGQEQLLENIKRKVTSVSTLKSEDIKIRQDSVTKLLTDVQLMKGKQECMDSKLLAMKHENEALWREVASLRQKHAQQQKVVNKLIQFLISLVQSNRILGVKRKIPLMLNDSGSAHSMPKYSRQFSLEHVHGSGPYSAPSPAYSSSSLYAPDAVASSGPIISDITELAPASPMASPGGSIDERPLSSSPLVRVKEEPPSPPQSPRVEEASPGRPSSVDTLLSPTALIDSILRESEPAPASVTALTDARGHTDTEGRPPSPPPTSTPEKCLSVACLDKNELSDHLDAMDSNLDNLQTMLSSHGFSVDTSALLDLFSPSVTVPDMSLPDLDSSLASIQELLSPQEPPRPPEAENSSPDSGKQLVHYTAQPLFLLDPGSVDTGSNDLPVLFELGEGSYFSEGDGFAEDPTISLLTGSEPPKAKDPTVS
Method in brief: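 Liver-derived HepG2 cells carry transiently introduced multiple reporter units governed by cis promoters. Reporter RNA measured 24 h post-dose through reverse transcription, PCR amplification, fluorescent labelling and capillary electrophoresis, normalised to DMSO.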

[8] = ATG_MRE_CIS: Attagene CIS-FACTORIAL HepG2 Assay for human Metal Responsive Element (MRE) (AID 2282954); settings: HepG2 MRE cis-reporter transcription, Attagene multiplex; actives raise or lower the signal
Method in brief: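 Multiplexed cis-reporter assay in human HepG2 liver cells, 24 h incubation with test chemical. Reporter transcripts measured by RT-PCR and capillary electrophoresis; values from bidirectional curve fitting versus DMSO.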

[9] = ATG_GRE_CIS: Attagene CIS-FACTORIAL HepG2 Assay for human Glucocorticoid Response Elements (GRE) (AID 2282947); settings: HepG2 GRE cis-reporter, Attagene multiplex mRNA; actives raise or lower the signal
Method in brief: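 Multiplexed cis-reporter mRNA induction, HepG2, 24 h post-dose. RT-PCR, FAM-labelled, HpaI-digested amplicons by CE. Bidirectional fit vs DMSO.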

[10] = ATG_M_06_CIS: Attagene CIS-FACTORIAL HepG2 Assay for M06 Transcription Factor (Internal Marker) (AID 2282950); settings: HepG2 Attagene CIS-FACTORIAL M06 internal marker reporter; actives raise or lower the signal
Method in brief: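 Cells (HepG2, transiently carrying cis-driven reporter units) receive chemical for 24 h before RNA isolation. Reporter cDNA is PCR-amplified, FAM-labelled by primer extension, HpaI-digested and sized on a capillary analyser.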

Measured: AC50

CCCCCCCCCCCCCC(=O)OC(C)C
not listed: [9] | [10]
inactive: all other assays above

O=C(Oc1ccccc1)c1ccccc1C(=O)Oc1ccccc1
not listed: [2]
inactive: all other assays above

O=C(O)CCC(=O)O
not listed: [7] | [9] | [10]
inactive: all other assays above

CCCCCOC(=O)CCCCC
not listed: [2]
inactive: all other assays above

CC1CCC(C(C)(C)S)C(=O)C1 (configuration not stated)
not listed: [4] | [9]
inactive: all other assays above

CCN1CN(CC)CN(CC)C1
active: [1] 141 µM | [3] 146 µM | [8] 166 µM
not listed: [7] | [9]
inactive: all other assays above

CCOC(=O)C1=NN(c2ccc(Cl)cc2Cl)C(C)(C(=O)OCC)C1 (configuration not stated)
active: [7] 137 µM | [8] 66.8 µM
not listed: [9]
inactive: all other assays above

NNS(=O)(=O)c1ccc(Oc2ccc(S(=O)(=O)NN)cc2)cc1
not listed: [9]
inactive: all other assays above

CCCCOCC(C)O (configuration not stated)
not listed: [2]
inactive: all other assays above

CCCCc1ccc(Cl)cc1
not listed: [6] | [9]
inactive: all other assays above

CC1=CC(C)C(C=O)CC1 (configuration not stated)
not listed: [2]
inactive: all other assays above

CCOC(=O)c1ccccc1C
not listed: [2]
inactive: all other assays above

Clc1cc(Cl)c(Cl)c(Cl)c1Cl
active: [5] 27.7 µM
not listed: [2]
inactive: all other assays above

C=C[C@@]1(C)CC(=O)[C@]2(O)[C@@]3(C)[C@@H](O)CCC(C)(C)[C@@H]3[C@H](O)[C@H](OC(C)=O)[C@@]2(C)O1
not listed: [2]
inactive: all other assays above

C[N+](C)(C)CCCNS(=O)(=O)C(F)(F)C(F)(F)C(F)(F)C(F)(F)C(F)(F)C(F)(F)C(F)(F)C(F)(F)F
not listed: [4] | [9]
inactive: all other assays above

CC1=C(O)C(=O)C(C)O1 (configuration not stated)
not listed: [7] | [9]
inactive: all other assays above

O=C(Cl)c1ccc(C(=O)Cl)cc1
not listed: [2]
inactive: all other assays above

Cc1noc(NS(=O)(=O)c2ccc(N)cc2)c1C
not listed: [6] | [9] | [10]
inactive: all other assays above

CCCCCCCCCCCC(=O)N(C)CC(=O)O
not listed: [2]
inactive: all other assays above

CC(=O)c1ccccc1O
not listed: [4] | [9]
inactive: all other assays above

[Cl][Sc]([Cl])[Cl]
not listed: [2]
inactive: all other assays above

CCCCCCCCCC[N+](C)(CCCCCCCCCC)CCC[Si](OC)(OC)OC
active: [9] 18.4 µM | [3] 17.4 µM | [4] 20.2 µM | [6] 11 µM
not listed: [2]
inactive: all other assays above

CCCCC(CC)COS(=O)(=O)O (configuration not stated)
not listed: [4] | [9]
inactive: all other assays above

C=CC(=O)OCCCCCCCC(C)C
active: [2] 91.4 µM | [5] 71.8 µM
not listed: [9]
inactive: all other assays above

CCCCCCCCCCCC(=O)OCC
not listed: [2]
inactive: all other assays above

Cc1ccccc1CCO
not listed: [7] | [9]
inactive: all other assays above

c1ccc2cnccc2c1
not listed: [2]
inactive: all other assays above

Oc1ccc(/C=C/c2cc(O)cc(O)c2)cc1
active: [3] 100 µM
not listed: [4] | [5] | [9]
inactive: all other assays above
